# Reference: PubChem BioAssay (NCATS)
# Results filed as inconclusive are left out. Calls of active or inactive are those of the source. Unless noted, the call rests on the fitted dose curve; in most records, active means well fitted cell-killing curve with a large enough effect; inconclusive means small, poorly fitted or top-dose-only effect, or effect the other way; inactive means no such curve, though single readings can be large or run the other way.
# Columns and labels:
# [1] = Quantitative High-Throughput drug screen in 47 multiple myeloma cell lines against the NCATS MIPE library collection: RPMI8226_ATCC cell viability assay (AID 1919871); further: nearly all actives have a fitted effect of over 30% in size
# Summary of the method: (§1)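 Plated at 500 cells per well, myeloma lines received MIPE 4.0 compounds by pin tool. Following 48 h culture at 37 °C, CellTiter-Glo luminescence gave viability relative to DMSO and media-only controls.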
# [2] = Quantitative High-Throughput drug screen in 47 multiple myeloma cell lines against the NCATS MIPE library collection: OPM2_DSMZ cell viability assay (AID 1919872); further: nearly all actives have a fitted effect of over 30% in size
# Summary of the method: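 Viability readout: CellTiter-Glo luminescence following 5 min room-temperature incubation with reagent. Prior exposure: 48 h, 37C, humidified 5% CO2, 500 cells per well.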
# [3] = Quantitative High-Throughput drug screen in 47 multiple myeloma cell lines against the NCATS MIPE library collection: KMS28BM_JCRB cell viability assay (AID 1919874); further: nearly all actives have a fitted effect of over 35% in size
# Summary of the method: as §1
# [4] = qHTS drug screen for cell cycle checkpoint inhibitors in PARPi-resistant BRCA-mutant ovarian cancer cell lines. (AID 1963452; calls by dose curve); conditions: PEO1/OlaR viability, CellTiter-Glo luminescence, 96 h; for Z-AUC: stronger effect = lower value
# Summary of the method: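 PEO1, PEO4 and PEO1/OlaR ovarian cancer cells, 600 per well, exposed 96 h at 37C to a dilution series. Viability read by CellTiter-Glo luminescence, normalized to DMSO and empty wells; activity summarized as Z-AUC.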
# [5] = Quantitative High-Throughput drug screen in 47 multiple myeloma cell lines against the NCATS MIPE library collection: KMS11_JCRBsus cell viability assay (AID 1919873); further: nearly all actives have a fitted effect of over 50% in size
# Summary of the method: as §1
# [6] = qHTS for identification of novel therapeutic agents for treatment of microphthalmiaassociated transcription factor (MiT) renal cell carcinoma (RCC) (AID 1963991; calls by dose curve); conditions: CellTiter-Glo, 48 h; for z-score: stronger effect = lower value
# Summary of the method: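 Viability of three TFE3-fusion renal carcinoma lines measured by CellTiter-Glo after 48 h treatment with each of 1912 compounds at 11 concentrations. Responses scaled between DMSO (100%) and empty wells (0%) before curve fitting.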
# [7] = measured here: PEO1 parental Z-AUC
# [8] = TFE3-RCC UOK109 viability, measured here: UOK109 Z-AUC
# [9] = TFE3-RCC viability, measured here: UOK124 Z-AUC
# [10] = TFE3-RCC viability, measured here: UOK145 Z-AUC
# Potency means the concentration at half of the fitted maximal effect.
structure (smiles),measurement,setting,value
CC1=C(CC(=O)O)c2cc(F)ccc2C1=Cc1ccc(S(C)=O)cc1 (centres undefined),Potency,[1],inactive
same,Potency,[2],inactive
same,Potency,[3],9.35 µM (active)
same,Z-AUC,[4],-0.123 (inactive)
same,Z-AUC,[4]; [7],0.811
same,Z-AUC,[4]; measured here: PEO4 Z-AUC,0.523
O=C(O)CCC=CCC[C@@H]1[C@H](N2CCCCC2)[C@@H](O)C[C@@H]1OCc1ccc(-c2ccccc2)cc1,Potency,[1],inactive
same,Potency,[2],inactive
same,Potency,[5],inactive
same,Z-AUC,[4],0.918 (inactive)
same,Z-AUC,[4]; [7],-0.0252
same,Z-AUC,[4]; measured here: PEO4 Z-AUC,0.219
N#CC(=C1Nc2ccccc2S1)c1ccnc(OCc2ccc(CN3CCOCC3)cc2)n1,Potency,[1],20.9 µM (active)
same,Potency,[5],1.05 µM (active)
CNC(=O)[C@H](CC1=CN=C2C=CCC=C12)NC(=O)[C@@H](CC(=O)NO)CC(C)C,Potency,[1],inactive
same,Potency,[2],inactive
same,Potency,[3],5.9 µM (active)
C[C@]12CCC3=C4CCC(=O)C=C4CC[C@@H]3[C@H]1CC[C@@]2(O)CC#N,Potency,[1],inactive
same,Potency,[2],inactive
same,Potency,[3],inactive
same,z-score,[6]; [8],0.693
same,z-score,[6]; [9],0.709
same,z-score,[6]; [10],-0.023
N=C1SC(=Cc2ccc(-c3ccc4c(c3)C(=O)NC4=O)o2)C(=O)N1c1ccc(Br)cc1,Potency,[1],3.32 µM (active)
same,Potency,[2],2.64 µM (active)
same,Potency,[5],inactive
same,Potency,[3],inactive
same,z-score,[6]; [8],0.374
same,z-score,[6]; [9],0.836
same,z-score,[6]; [10],0.868
CC=C1C2C=C(C)CC1(N)c1ccc(=O)[nH]c1C2 (centres undefined),Potency,[1],inactive
same,Potency,[2],inactive
same,Potency,[5],inactive
same,Potency,[3],inactive
same,z-score,[6]; [8],0.936
same,z-score,[6]; [9],0.297
same,z-score,[6]; [10],1.2
C[C@@H](NC(=O)c1ncnc(N)c1Cl)c1ncc(C(=O)Nc2cc(C(F)(F)F)c(Cl)cn2)s1,Potency,[1],13.2 µM (active)
same,Potency,[2],9.35 µM (active)
same,Z-AUC,[4],0.509 (inactive)
same,Z-AUC,[4]; [7],0.52
same,Z-AUC,[4]; measured here: PEO4 Z-AUC,0.658
COC(=O)N1CCN(Cc2cccc(NC(=O)Nc3ccc(C)nc3)c2F)CC1,Potency,[1],inactive
same,Potency,[2],inactive
same,Z-AUC,[4],-0.162 (inactive)
same,Z-AUC,[4]; [7],-0.204
same,Z-AUC,[4]; measured here: PEO4 Z-AUC,-0.622
O=C(CO)N1CCC(c2[nH]nc(-c3ccc(Cl)cc3)c2-c2ccncn2)CC1,Potency,[1],inactive
same,Potency,[2],inactive
same,Z-AUC,[4],-0.00709 (inactive)
same,Z-AUC,[4]; [7],0.349
same,Z-AUC,[4]; measured here: PEO4 Z-AUC,0.147
C[C@H]1[C@H](O)O[C@@H]2O[C@@]3(C)CC[C@@H]4[C@H](C)CC[C@@H]1[C@@]24OO3,Potency,[1],1.32 µM (active)
same,Potency,[5],1.66 µM (active)
same,Potency,[3],13.2 µM (active)
O=C(O)CCNc1cc(N2CCc3ccccc3CC2)nc(-c2ccccn2)n1,Potency,[1],inactive
same,Potency,[2],inactive
same,Z-AUC,[4],0.743 (inactive)
same,Z-AUC,[4]; [7],0.477
same,Z-AUC,[4]; measured here: PEO4 Z-AUC,0.175
CCC[C@H](Nc1nc(-c2ccc(NC(=O)NCC)c(OC)c2)ncc1C)c1cccnc1,Potency,[1],0.0264 µM (active)
same,Potency,[2],0.0083 µM (active)
same,Potency,[4],0.0087 µM (active)
same,Z-AUC,[4]; [7],-2.97
same,Z-AUC,[4]; measured here: PEO4 Z-AUC,-3.47
same,Potency,"[6]; TFE3-RCC UOK109 viability, active = Z-AUC below -0.8 in all three lines",0.0372 µM (active)
same,z-score,[6]; [8],-2.33
same,z-score,[6]; [9],-3.81
same,z-score,[6]; [10],-2.31
CC(C)(C)c1nc(-c2cccc(NS(=O)(=O)c3c(F)cccc3F)c2F)c(-c2ccnc(N)n2)s1,Potency,[1],13.2 µM (active)
same,Potency,[2],3.32 µM (active)
same,Potency,[3],inactive
same,Z-AUC,[4],1.26 (inactive)
same,Z-AUC,[4]; [7],1
same,Z-AUC,[4]; measured here: PEO4 Z-AUC,1.01
CC(C)n1c(C=C[C@H](O)C[C@H](O)CC(=O)O)c(-c2ccc(F)cc2)c2ccccc21,Potency,[1],18.7 µM (active)
same,Potency,[5],8.33 µM (active)
Cc1ccccc1C(C(=O)NC1CCCCC1)N(C(=O)CNc1ccc(C#N)cc1)c1cccc(F)c1 (centres undefined),Potency,[1],23.5 µM (active)
same,Z-AUC,[4],0.169 (inactive)
same,Z-AUC,[4]; [7],0.0819
same,Z-AUC,[4]; measured here: PEO4 Z-AUC,0.0144
same,z-score,[6]; [8],0.515
same,z-score,[6]; [9],0.305
same,z-score,[6]; [10],0.632
CC(C)(C)c1[nH]cnc1C=c1[nH]c(=O)c(=Cc2ccccc2)[nH]c1=O,Potency,[2],inactive
same,Potency,[5],inactive
CC(=O)O[C@]1(C(C)=O)CC[C@H]2[C@@H]3C=C(Cl)C4=CC(=O)[C@@H]5C[C@H]5[C@]4(C)[C@@H]3CC[C@@]21C,Potency,[1],20.9 µM (active)
same,Potency,[5],inactive
same,Potency,[3],inactive
CC[C@H](C)n1cc(C)c2c(C(=O)NCc3c(C)cc(C)[nH]c3=O)cc(-c3ccc(N4CCNCC4)nc3)cc21,Potency,[1],26.4 µM (active)
same,Potency,[5],23.5 µM (active)
same,Potency,[3],23.5 µM (active)
same,Z-AUC,[4],1.9 (inactive)
same,Z-AUC,[4]; [7],1.58
same,Z-AUC,[4]; measured here: PEO4 Z-AUC,1.72
CC(C)c1onc(-c2c(Cl)cccc2Cl)c1COc1ccc(C=Cc2cccc(C(=O)O)c2)c(Cl)c1,Potency,[1],inactive
same,Potency,[5],inactive
same,Potency,[3],inactive
same,z-score,[6]; [8],0.965
same,z-score,[6]; [9],0.847
same,z-score,[6]; [10],0.507
COc1nccc(-c2c(-c3ccc(F)cc3)ncn2C2CCC(O)CC2)n1 (centres undefined),Potency,[1],1.18 µM (active)
same,Potency,[5],4.18 µM (active)
same,Z-AUC,[4],1.26 (inactive)
same,Z-AUC,[4]; [7],1.27
same,Z-AUC,[4]; measured here: PEO4 Z-AUC,1.21
CN1C(=O)C[C@H](C(=O)N[C@@H](Cc2cnc[nH]2)C(=O)N2CCC[C@@H]2C(N)=O)NC1=O,Potency,[1],inactive
same,Potency,[3],8.33 µM (active)
same,Z-AUC,[4],0.875 (inactive)
same,Z-AUC,[4]; [7],1.25
same,Z-AUC,[4]; measured here: PEO4 Z-AUC,1.02
same,z-score,[6]; [8],0.71
same,z-score,[6]; [9],0.308
same,z-score,[6]; [10],0.628
